According to PubChem BioAssay AID1347165 (National Center for Advancing Translational Sciences (NCATS), 2019):
The campaign covered roughly 220,000 compounds. About 5,700 (2.6%) were called active. Not shown: some 18% with an inconclusive outcome. The call rests on the fitted dose curve; in most records, active means well fitted inhibition curve with a large enough effect; inconclusive means small, poorly fitted or top-dose-only effect; inactive means no such curve, though single readings can be large or run the other way. This excerpt belongs to a sample that is enriched for actives.

target: Lysine-specific demethylase 5B (Homo sapiens) (UniProt Q9UGL1); assay: Primary screen for KDM5B Histone Demethylases FDH-coupled qHTS; details: FDH-coupled NADH fluorescence (FDH is formaldehyde dehydrogenase); series mostly up to 57.7 µM; further: nearly all actives have a fitted effect of over 70% in size
Sequence (Q9UGL1 whole entry, looked up): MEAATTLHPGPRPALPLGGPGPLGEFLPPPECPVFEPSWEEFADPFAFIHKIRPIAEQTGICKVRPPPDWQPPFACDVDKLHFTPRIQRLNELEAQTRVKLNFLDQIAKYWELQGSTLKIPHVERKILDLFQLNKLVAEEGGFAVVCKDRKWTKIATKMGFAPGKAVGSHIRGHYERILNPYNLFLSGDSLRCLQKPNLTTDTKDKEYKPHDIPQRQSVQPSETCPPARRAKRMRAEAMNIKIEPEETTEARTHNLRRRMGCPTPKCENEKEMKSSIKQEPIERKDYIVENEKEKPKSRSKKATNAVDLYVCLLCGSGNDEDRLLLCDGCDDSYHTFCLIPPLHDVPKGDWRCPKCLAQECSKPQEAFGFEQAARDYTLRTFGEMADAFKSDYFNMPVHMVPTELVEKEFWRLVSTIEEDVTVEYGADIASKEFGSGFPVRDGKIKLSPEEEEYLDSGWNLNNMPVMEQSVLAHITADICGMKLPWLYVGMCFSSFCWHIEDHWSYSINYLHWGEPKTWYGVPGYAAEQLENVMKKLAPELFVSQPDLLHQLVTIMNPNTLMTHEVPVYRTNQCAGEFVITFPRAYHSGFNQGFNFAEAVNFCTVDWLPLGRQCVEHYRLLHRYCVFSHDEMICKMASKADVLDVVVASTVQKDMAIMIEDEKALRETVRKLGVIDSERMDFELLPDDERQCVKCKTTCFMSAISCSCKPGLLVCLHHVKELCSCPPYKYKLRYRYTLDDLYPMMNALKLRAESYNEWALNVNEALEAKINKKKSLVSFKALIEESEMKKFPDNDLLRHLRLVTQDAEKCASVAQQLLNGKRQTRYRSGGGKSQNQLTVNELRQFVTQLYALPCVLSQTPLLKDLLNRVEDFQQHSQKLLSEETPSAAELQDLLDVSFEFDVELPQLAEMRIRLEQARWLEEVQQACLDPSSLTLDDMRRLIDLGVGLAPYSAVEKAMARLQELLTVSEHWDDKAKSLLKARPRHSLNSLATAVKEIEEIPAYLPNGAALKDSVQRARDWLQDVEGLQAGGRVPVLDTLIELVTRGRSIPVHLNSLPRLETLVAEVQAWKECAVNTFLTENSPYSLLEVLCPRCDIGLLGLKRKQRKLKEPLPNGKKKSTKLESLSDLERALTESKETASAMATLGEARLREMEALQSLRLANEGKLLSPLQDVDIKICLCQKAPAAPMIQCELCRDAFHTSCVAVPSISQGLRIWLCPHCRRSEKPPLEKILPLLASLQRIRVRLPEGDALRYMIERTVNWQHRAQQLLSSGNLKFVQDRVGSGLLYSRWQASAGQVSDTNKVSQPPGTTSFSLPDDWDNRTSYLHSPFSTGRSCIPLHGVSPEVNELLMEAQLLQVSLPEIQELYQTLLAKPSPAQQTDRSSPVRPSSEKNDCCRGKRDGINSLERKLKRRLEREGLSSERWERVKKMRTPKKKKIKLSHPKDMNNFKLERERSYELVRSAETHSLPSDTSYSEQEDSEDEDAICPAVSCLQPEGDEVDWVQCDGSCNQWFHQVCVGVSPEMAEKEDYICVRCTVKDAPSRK
Procedure, shortened: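 KDM5BΔAP (200 nM final) in 50 mM HEPES pH 7.5, 0.01% Tween-20 was preincubated 10 min at RT with compound over a concentration range. Substrate mix (H3K4me3 12.5 µM, α-KG 25 µM, Fe²⁺, ascorbate, NAD⁺, FDH) was added, and NADH fluorescence change over 30 min gave dose-response curves.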
Potency means the concentration at half of the fitted maximal effect.

Potency, inactive:
COc1ccc(NC(=O)O[C@@H]2CO[C@H]3[C@@H]2OC[C@@H]3NC(=O)NC2CCCCC2)cc1
CNc1c(NC(=O)Cc2ccc(OC)c(OC)c2)c(=O)oc2ccccc12
COc1cccc(C2Cn3nnc(-c4nc(-c5ccccc5F)no4)c3CO2)c1 (stereo not drawn)
COc1ccc2[nH]c(C(=O)N3C[C@@H](Oc4ccccc4)C[C@H]3C(=O)N3CCCC3)cc2c1
Cc1ccc(C(=O)C(C)Sc2nnc3ccccn23)cc1 (stereo not drawn)
CCCn1nc(C(=O)OCc2nc(N)nc(Nc3ccccc3C)n2)c2ccccc2c1=O
CN(C)C(=O)c1n[nH]c2c1CN(C(=O)c1cccc(C(F)(F)F)c1)CC2
CCCn1c(=O)n(CC(=O)Nc2ccc(C)c(F)c2)c(=O)c2c1nc(C)n2CCOC
CCc1nc2c(c(-c3ccc(Cl)cc3)n1)CCN([S+](=O)([O-])c1cccs1)CC2
CC(C)NC(=O)C1CCc2nnc(CNC(=O)c3ccc(Cl)cc3Cl)n21 (stereo not drawn)
COc1ccc(Nc2cnc3ccc(-c4ccc(OC)nc4)nn23)cc1
CCc1nn(C(C)C(=O)NCc2ccccc2Cl)c(=O)c2cc3occc3n12 (stereo not drawn)
Cc1c(C(=O)N(Cc2nc3ccccc3c(=O)[nH]2)C(C)C)oc2ccc(Cl)cc12
CC(NC(=O)c1ccc(SC(F)(F)F)cc1)c1ccccn1 (stereo not drawn)
COc1ccccc1NC(=O)C1c2ccccc2C(=O)N(CC(C)C)C12CCCC2 (stereo not drawn)
CN(CC(=O)N1CCCC1)c1nc(-c2cccs2)nc2ccccc12
O=C(O)c1cccc(NC(NC(=O)c2cccs2)C(=O)c2ccccc2)c1 (stereo not drawn)
CCC1(C)CC(CC(=O)OC(C)CN(C)C)(c2ccccc2)CCO1 (stereo not drawn)
COc1ccc(N2CCN(c3nc(C(=O)NC4CCCCCC4)cs3)CC2)cc1
Cc1ccc(N(CC(=O)NC2CCCCCCC2)S(=O)(=O)N(C)C)cc1
Cc1ccc(C(C)C)c(OCCSc2nc3ccccc3n2CC(=O)O)c1
CNC(=O)c1cccc(NC(=O)CC(C)(C(=O)O)c2ccccc2)c1 (stereo not drawn)
Cc1ccccc1CNC(=O)c1ccc2c(c1)CCCC2
C=CCN(C)C(=O)[C@@H](C)C1CC[C@@]2(C)Cc3sc(Nc4c(Cl)cccc4Cl)nc3[C@@H](C)[C@@H]2[C@H]1O (stereo partly drawn)
O=C(NCCN1CCCCC1)C(=O)Nc1cccc2[nH]ccc12
O=C(c1ccsc1)N1CCN(c2nnc3ccc(C(F)(F)F)cn23)CC1
COc1ccc(NC(=O)Cc2c(C)c3ccc(OC)c(C)c3oc2=O)cc1OC
COc1ccccc1C(=O)OCC(=O)NCCNC(=O)COC(=O)c1ccccc1OC
COc1ccc(CN2C[C@H](O)C[C@H]2c2nc(-c3ccc4c(c3)OCO4)no2)c(OC)c1OC
O=C(Nc1ccc2oc(-c3cccc(Cl)c3)nc2c1)c1ccc(F)cc1
O=C(c1cccc(Cl)c1)N1CCc2nc(C3CC3)nc(-c3ccc(Cl)cc3)c2C1
COc1cccc(CN2CCOC3CCN(C(=O)c4cccnc4)CC3C2=O)c1 (stereo not drawn)
CC(C)Oc1ccc(/C(O)=C2\C(=O)C(=O)N(c3nccs3)C2c2cccc(Br)c2)cc1 (stereo not drawn)
CC(c1nc(-c2cccs2)no1)N(C)Cc1ccc(F)cc1F (stereo not drawn)
CCN(CC)S(=O)(=O)c1ccc(-c2csc(-c3cccc(OC)c3OC)n2)cc1
CCC(C(=O)Nc1cccc(-c2nc3cccnc3s2)c1C)c1ccccc1 (stereo not drawn)
O=S(=O)(c1ccc(F)cc1)N1CCn2cccc2C1c1ccccc1F (stereo not drawn)
COc1ccc(CNc2nc3c(c(=O)[nH]c(=O)n3C)n2Cc2ccccc2)cc1
COc1ccc(S(=O)(=O)N2CCCC(C(=O)NCCCn3ccnc3)C2)cc1OC (stereo not drawn)
CC(C)C1=C/C(=C/c2ccccc2)C(C)/C(=C/c2ccccc2)C1=O (stereo not drawn)
Cc1ccccc1NC(=O)Cn1c(=O)n(Cc2ccco2)c(=O)c2ccc(C(=O)NC3CCCC3)cc21
COCCNC(=O)C1CCN(S(=O)(=O)c2ccc3c(ccn3C)c2)CC1
Cn1cccc1CN1CCC2(CC1)CNc1ccccc1[S+](=O)([O-])N2
Cc1cccc(OC(C)C(=O)Nc2cc(-c3ccc(F)c(F)c3)no2)c1C (stereo not drawn)
Cc1cc(Br)c(S(=O)(=O)NCCO)cc1C
CCc1noc(-c2cn(C3CCN(C(=O)c4cccc(OC)c4)C3)nn2)n1 (stereo not drawn)
O=C1CCC/C(=N/NC(=O)c2cc(-c3ccncc3)nc3ccccc23)C1
NC(=O)CN1CCC(NC(=O)c2ccc(Oc3ccc(F)cc3)cc2)CC1
COc1ccc(-c2ccc3ncc(Nc4ccc(C(F)(F)F)cc4)n3n2)cn1
COCCn1c(C)cnc1CC1CCN(C(=O)c2ccc(OC)cc2OC)CC1
Cc1cc(=O)oc2c(C)c(OC(=O)CN3C(=O)NC4(CCCC4)C3=O)ccc12
CCn1cc(-c2ccc(C)cc2)cc1C(=O)NCc1cccnc1
COC(=O)CC(NC(=O)c1nn(C)c(=O)c2ccccc12)c1ccccc1 (stereo not drawn)
CCOc1ccc(-c2nc(S(=O)(=O)c3ccc(F)cc3)c(NC)o2)cc1
COCCCNC(=O)c1ccc2c(c1)n(Cc1cccc(OC)c1)c(=O)c1ccnn12
O=C1CC(c2nc(-c3ccc(Oc4ccccc4)cc3)no2)CN1c1ccccc1 (stereo not drawn)
CC(=O)c1ccc(NC(=O)COC(=O)C2CCN(c3ccc(C(F)(F)F)cn3)CC2)cc1
COCC(=O)Nc1ccc2c(c1)CN(Cc1ccccc1F)C(=O)C(C)O2 (stereo not drawn)
COc1ccc2c(c1)C=C(C(=O)NCc1cc(Br)ccc1OC)CO2
CCS(=O)(=O)N1CCC(NS(=O)(=O)c2ccsc2C(=O)OC)CC1
CN1CCN(c2oc(-c3ccccc3)nc2S(=O)(=O)c2ccc3c(c2)OCCO3)CC1
CCC(=O)Nc1ccc(Cl)cc1C
Cc1[nH]c(=O)[nH]c(=O)c1CCC(=O)Nc1nc(C(C)C)cs1
COc1ccc(NC(=O)CN(C)c2nc(CN3CCOCC3)nc3sc(C)c(C)c23)cc1
O=C(c1ccc(C(F)(F)F)cc1)N1CCn2c(nn(-c3cccc(Cl)c3)c2=O)C1
Cn1c(=O)c2c(ncn2CCC(=O)Nc2ccc(F)cc2F)n(C)c1=O
Cc1oc2ccn(Cc3cccc(F)c3)c(=O)c2c1C(=O)NCc1cccnc1
Cc1cccc(N2CCN(C(=O)c3cnc(N4CCCC4)nc3C)CC2)c1C
CCCC(=O)Nc1ccc(-c2csc(NC)n2)cc1
COc1ccc(C(=O)N[C@H]2C[C@@H]3CC[C@H]2C3)cc1
COC(=O)C1CCN(C(=O)CC[C@H]2CNC(=O)[C@@H]3[C@@H](CCN3Cc3cccs3)N2C)CC1
O=S(=O)(NCCc1csc2nc(-c3ccccc3)nn12)c1cc(Cl)ccc1Cl
Cc1ccccc1N(C)C1CN(Cc2cccc3ccccc23)C1
O=C(NC1CCCN(c2cc(-c3ccc(Cl)cc3)[nH]n2)C1)c1ccncc1 (stereo not drawn)
CC1(C)CC(NC(=O)Nc2ccc(OC(F)(F)F)cc2)CC(C)(C)N1
O=C(CSc1nc(-c2cccc(F)c2)[nH]c1-c1ccccc1)Nc1ccc2c(c1)OCO2
CCc1ccc(OCC(=O)Nc2ccc(S(=O)(=O)NC(C)(C)C)cc2)cc1
O=C1CCN(C(=O)C2CCN(C(=O)CCCc3ccccc3)CC2)CCCCCCN1
COc1ccccc1C(=O)N1CCC2(CC1)C(=O)Nc1ccccc12
O=C(CSc1nccn1Cc1ccc(Cl)cc1)NCc1ccccc1
COc1cccc(N(CC(=O)NC2CCCC2)C(=O)Cn2nnc(-c3ccc(C)o3)n2)c1
CC(NC(=O)c1ccc2c(c1)CCCC2)c1ccccc1 (stereo not drawn)
COc1ccc(C2=NC(c3ccncc3)=Nc3ccc(Br)cc3N2)cc1
COc1cccc(CN2Cc3nc(-c4cc(F)cc(F)c4)ccc3OCC2=O)c1
Cc1cc(Cl)ccc1-c1ccc(CN)cc1
CCCNC(=S)NNC(=O)CCC
Cc1ccc(-c2cc(N3CCCN(C(=O)c4nn(C)c5ccccc45)CC3)n[nH]2)cc1C

Potency, active:
Cc1ccc2c(C(=O)O)cc(NC(=O)C(C)C)cc2n1 20 µM
COc1ccc(OC2CN(Cc3cccn3C)C2)cc1 44.7 µM
COc1cccc(CN2CCN(C(=O)c3cnc4ccccn4c3=O)CC2=O)c1 28.2 µM
O=C(c1ccc2nccn2c1)N1CCOCC1 100 µM
CN(C)C(=O)c1cc(-c2cccc(C(F)(F)F)c2)c2nncn2n1 100 µM
CN1C[C@@H](NC(=O)c2ccc(C(C)(C)C)cc2)C[C@H]1c1nc(-c2ccc3ccccc3c2)no1 25.1 µM
Cc1ccccc1CN1Cc2nc(NCc3ccncc3)ccc2OCC1=O 35.5 µM
C=CCNC(=O)c1ccc2ccnn2c1 31.6 µM
O=C(NC1CC1)C1CCCN(c2nc3ncccc3o2)C1 (stereo not drawn) 35.5 µM
CN(CCc1cn[nH]c1)c1ccc(-c2nc(-c3ccccc3F)no2)cn1 28.2 µM
CCOc1cccc(CN2CCC3(CC2)CN(C)CC3COC)c1 (stereo not drawn) 14.1 µM
COCC(=O)N[C@H]1C[C@H]2C(=O)Nc3ccc(/C=C/c4ccc(OC)cc4)cc3C(=O)N2C1 28.2 µM
CC(=O)NC1(C)CN(Cc2ccc(-c3ccc4c(ccn4C)c3)s2)C1 35.5 µM
CCOc1ccc(CC(=O)N2CCCC3(C2)Nc2cccnc2NC3=NC2CCCC2)cc1 (stereo not drawn) 28.2 µM
O=C(Nc1cccc(C(F)(F)F)c1)O[C@@H]1CO[C@H]2[C@@H]1OC[C@@H]2Nc1nccc(-c2ccc3c(c2)OCO3)n1 31.6 µM
COc1ccc(-c2ccc3ncn(C4CC4)c(=O)c3n2)cn1 39.8 µM
CCc1noc(-c2cccn3c(CNC(=O)C(CC)c4ccccc4)nnc23)n1 (stereo not drawn) 28.2 µM
Cn1ncc2c(C(=O)NCc3cccnc3)cc(C(C)(C)C)nc21 100 µM
CNC(=O)[C@@H](Cc1ccccc1)N1CCC[C@H]1C(=O)N1CCC1 28.2 µM
O=C(NCc1ccccc1C(F)(F)F)c1cc2n(n1)CC(c1ccc3c(c1)OCO3)OC2 (stereo not drawn) 31.6 µM
Clc1ccccc1C1(c2ccnc(NCCn3cccn3)n2)CCNCC1 28.2 µM
